Most compounds without a hit are left out; they make up all but 1.4% or so of the library.
GRP78 ERSR act – qHTS for Inducers of the Endoplasmic Reticulum Stress Response (ERSR) in Human Glioma: qHTS | U87-MG GRP78 promoter luciferase reporter, 16 h | Potency, µM, for inactives: top-dose activation, actives largely listed as activators | 420,000 compounds, 0.02% hits | AID 602332, 2012; further: potency means the concentration at half of the fitted maximal effect; series mostly up to about 76 µM; % of control where 0% means no effect; nearly all actives have a fitted effect of over 35% in size
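ERSR induction read as luciferase luminescence (Bright-Glo, 10 min at room temperature) in stably transfected human U87-MG glioma cells exposed to compounds for 16 h, using GRP78 as sensor.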
KCNH2 3.1 inh – qHTS for Inhibitors of KCHN2 3.1: Mutant qHTS | U2OS KCNH2 3.1, thallium flux FluxOr; stronger effect = lower value | activity change, % (tested at about 1.8 µM) | 340,000 compounds, 0.95% hits | Potassium voltage-gated channel subfamily H member 2, brain isoform KCNH2 3.1 (human);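 active means maximum activity change below -70%; inconclusive means maximum activity change from -70% to -50%; inactive means maximum activity change above -50%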;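 further: thallium influx rate constant from kinetic fluorescence after stimulation buffer; on the % scale 0 is the no-effect control and ±100 the full control effect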
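Kinetic fluorescence (2 min after stimulation buffer) measures Tl+ influx through KCNH2 3.1 expressed by viral transduction in U2OS cells; the rate constant is normalized against DMSO controls serving as positive and negative references.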
PTHR1 ag – qHTS for PTHR1 Agonists: Primary Screen; HEK293 GP2 PTHR1 cells, GloSensor cAMP luminescence, 1 h; 410,000 compounds, 0.075% hits; Parathyroid hormone/parathyroid hormone-related peptide receptor (Homo sapiens), Q03431; Potency, µM (highest dose often 115 µM), for the others: at the top dose activation, actives largely listed as activators; further: potency means the concentration at half of the fitted maximal effect; nearly all actives have a fitted effect of over 55% in size
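HEK-293-derived GP2 cells expressing PTHR1 and a GloSensor cAMP reporter, 3,000/well, plated overnight, given luciferin plus IBMX (each 0.5 mM as added) for 1 h at 37 °C, then compound for 1 h at 37 °C. Luminescence was read after 15 min at room temperature.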
RXFP1 agonist – qHTS Assay for Agonists of the Relaxin Receptor RXFP1; HEK293T-RXFP1 cAMP TR-FRET, 30 min; response scale: percent of porcine relaxin response, buffer zero; Potency, µM (top dose mostly 57.5 µM), inactives show top-dose activation, most hits filed as activators; 370,000 compounds, 0.3% hits; further: potency means the concentration at half of the fitted maximal effect; on the % scale 0 is the no-effect control and ±100 the full control effect; nearly all actives have a fitted effect of over 60% in size
Target sequence (Q9HBX9 whole entry, looked up): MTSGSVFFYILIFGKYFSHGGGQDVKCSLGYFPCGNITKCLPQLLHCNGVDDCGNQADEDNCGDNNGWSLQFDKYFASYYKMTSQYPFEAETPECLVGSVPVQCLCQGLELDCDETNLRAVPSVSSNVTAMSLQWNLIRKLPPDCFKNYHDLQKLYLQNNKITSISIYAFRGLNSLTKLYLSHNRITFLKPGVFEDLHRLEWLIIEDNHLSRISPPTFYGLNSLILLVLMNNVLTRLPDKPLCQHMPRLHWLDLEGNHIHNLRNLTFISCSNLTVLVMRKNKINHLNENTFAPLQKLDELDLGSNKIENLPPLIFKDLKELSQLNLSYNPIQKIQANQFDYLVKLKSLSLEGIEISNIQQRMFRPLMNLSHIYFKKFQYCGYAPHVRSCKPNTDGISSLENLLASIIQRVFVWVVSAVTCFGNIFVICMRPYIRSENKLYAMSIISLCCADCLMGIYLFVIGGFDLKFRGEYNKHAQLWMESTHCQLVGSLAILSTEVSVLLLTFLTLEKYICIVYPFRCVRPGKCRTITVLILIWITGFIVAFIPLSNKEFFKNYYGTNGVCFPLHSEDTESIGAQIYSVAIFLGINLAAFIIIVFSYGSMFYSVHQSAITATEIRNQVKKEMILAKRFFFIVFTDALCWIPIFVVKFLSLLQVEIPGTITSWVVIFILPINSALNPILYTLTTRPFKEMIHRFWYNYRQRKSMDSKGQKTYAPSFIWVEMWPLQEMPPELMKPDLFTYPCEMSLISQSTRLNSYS
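Agonist response is measured as cAMP accumulation in an RXFP1-transfected HEK293T line under PDE4 inhibition. Values are scaled between buffer-only and 29 nM porcine relaxin, and EC50s come from standard Hill equation fits.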
RXFP1 antagonist – qHTS Assay for Antagonists of the Relaxin Receptor RXFP1 | Relaxin receptor 1 (Homo sapiens), Q9HBX9 | HEK293-RXFP1, relaxin-stimulated cAMP HTRF, 30 min; stronger effect = lower value | activity change, negative = inhibition, % at 57.5 µM | 350,000 compounds, 0.59% hits | AID 1259400, 2018;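 active means activity change of -60% or lower, but not beyond a set lower limit; inconclusive means change between -60% and -40%, or beyond the set limit; inactive means change above -40%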; further: on the % scale 0 is the no-effect control and ±100 the full control effect
hERG WT inh – qHTS for Inhibitors of KCHN2 3.1: Wildtype qHTS. Voltage-gated inwardly rectifying potassium channel KCNH2 (Homo sapiens), Q12809. U2OS, BacMam KCNH2, thallium flux FluxOr; stronger effect = lower value. activity change, % at 1.84 µM. 340,000 compounds, 0.37% hits. AID 720551, 2013;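 active means maximum activity change below -70%; inconclusive means maximum activity change between -70% and -50%; inactive means maximum activity change above -50%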; further: on the % scale 0 is the no-effect control and ±100 the full control effect
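U2OS cells transduced with wild-type KCNH2 virus are loaded with FluxOr dye for 45 min, and thallium flux is measured in kinetic reads before and after stimulation buffer. Rate constants are normalized to DMSO controls.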
An asterisk follows results filed as active; i = inactive; ? = inconclusive; . = not tested or not shown; [ ] = another dose, or the depositor's remark. Unless noted, the call rests on the fitted dose curve; in most records, active means well fitted curve in the direction sought with a large enough effect; inconclusive means small, poorly fitted or top-dose-only effect, or another doubt; inactive means no such curve, though single readings can be large; an effect the other way counts as inactive or inconclusive.

SMILES | GRP78 ERSR act | KCNH2 3.1 inh | PTHR1 ag | RXFP1 agonist | RXFP1 antagonist | hERG WT inh
CCOC(=O)C1CCN(C(=O)c2cc(S(=O)(=O)N(C)C)ccc2N2CCCC2)CC1 | -1.1% | 5.6 | 2.3% | 6.6% | -17.9 | 8.9
Cc1ccc(/C=C(\NC(=O)c2ccc(C)cc2)C(=O)NCCCn2ccnc2)cc1 | 1.5% | -95.4* | -17.3% | -1.0% | -2.6 | -93.7*
COc1ccc(S(=O)(=O)N2CCOCC2)cc1NC(=O)CSc1nnc2ccccn12 | . | . | . | 3.55µM* | . | .
CN(C)c1ccc(/C=C/c2ccc3ccccc3[n+]2C)cc1 | -7.0% | -2.8 | -42.7% | 3.4% | -91.9* | -1.3
C#CCN(C[C@H]1[C@H](OC(=O)NCc2ccc(OC)c(OC)c2)[C@H](OC(=O)NCc2ccc(OC)c(OC)c2)C[C@H]2C(=O)N(c3ccccc3)C(=O)[C@@H]12)S(=O)(=O)c1ccc(C)cc1 | -4.8% | -3.7 | 1.7% | . | 2.3 | 0.5
COc1ccc(CCNCC(=O)Nc2ccc(C)c(Br)c2)cc1OC | -1.0% | -72.2* | -16.4% | -0.7% | -9.8 | 12.8
CCOc1ccc(C(=O)N(Cc2ccc(C(C)C)cc2)Cc2ccco2)cc1 | -4.1% | . | -1.7% | 2.6% | -78.6* | .
CCN(CC)c1ccc(S(=O)(=O)N2CCOCC2)cc1NC(=O)CSc1nncs1 | -1.3% | -186.6* | i | 4.7% | 4.9 | -215.2*
CCN(CC)c1ccc2cc(-c3nc(-c4ccc(OC)cc4)cs3)c(=O)oc2c1 | -3.7% | -132.5* | i | 6.9% | . | -233.4*
Cc1cc(C)nc(SCC(=O)NC2CCCCC2C)n1 (stereo unspecified) | -1.4% | 0.8 | 11.7% | 0.2% | -60.6* | -5.1
Cc1ccc2[nH]c(=O)c(CN(Cc3ccc4c(c3)OCO4)Cc3nnnn3C3CCCC3)cc2c1 | 7.6% | -128.4* | -62.8% | 5.8% | 0.8 | -1.5
Cc1ccc(C)n1-c1ccc(C(=O)NN)cc1 | -2.0% | -4.7 | -51.0% | -0.8% | -71.3* | 11.7
COC(=O)c1sccc1NC(=O)c1cccc(OC)c1 | 1.6% | 4.4 | i | 2.8% | -19.3 | 4.8
N#Cc1sc2nc(C3CC3)cc(-c3ccc(Cl)cc3)c2c1N | -3.1% | -72.1* | -16.7% | 5.6% | 22.9 | -6.5
CCC(C)NC(=O)c1cc2c(=O)n3ccccc3nc2s1 (stereo unspecified) | 19.2% | 2.3 | -6.5% | 26.0% | 12.7 | -9.3
Cc1nc(OCc2ccccc2)c2sc3nc4c(cc3c2n1)COC(C)(C)C4 | -7.8% | 0.5 | -87.4% | -3.4% | -6.0 | -11.3
Cc1cccc(C)c1NC(=O)c1nc(S(=O)(=O)Cc2ccccc2F)ncc1Cl | -10.8% | . | . | . | . | .
COc1ccc(CN(C)CC(O)COc2ccc(C(=O)c3ccccc3)cc2)c(OC)c1OC (stereo unspecified) | -6.9% | ? | i | 1.7% | -19.6 | -1.9
Cc1cc(=O)oc2cc(OS(C)(=O)=O)ccc12 | -1.8% | 7.6 | 4.3% | 4.5% | 8.6 | 3.8
COc1ccc(N2CCN(CC(O)COC(c3ccc(F)cc3)c3ccc(F)cc3)CC2)cc1 (stereo unspecified) | -7.9% | -119.3* | -34.9% | 0.6% | -13.5 | -82.3*
Cc1ccc(CNC(=O)c2ccc(N3CCC4(CC3)CC(c3ccccc3)=NO4)c(NC(=O)c3cccc(C)c3)c2)cc1 | -4.1% | . | -13.5% | -0.9% | . | .
O=C(N/N=C/c1cccc([N+](=O)[O-])c1)c1cnccn1 | 3.8% | 9.3 | i | 5.8% | -30.1 | 3.2
CCOc1ccc(CN2CCN(Cc3cccn3-c3ncccn3)CC2CCO)cc1 (stereo unspecified) | -0.7% | -111.5* | -9.9% | -0.8% | -6.5 | ?
CC(C)Oc1ccc(OCCNC2CCCC2)cc1 | 1.4% | 10.4 | i | 0.1% | -4.1 | 8.5
COc1cc(/C=N/NC(=O)CN2CCCCC2)ccc1OCc1ccccc1 | 3.6% | 10.0 | -8.2% | -1.2% | 7.3 | -4.3
SMILES | GRP78 ERSR act | KCNH2 3.1 inh | PTHR1 ag | RXFP1 agonist | RXFP1 antagonist | hERG WT inh
CCOc1cc(C2C3=C(CCCC3=O)NC3=C2C(=O)CCC3)cc(Cl)c1O | -2.8% | 1.6 | -21.2% | 0.6% | 0.1 | -1.4
CN(C)c1ccc(NC(=O)Cn2c(SCc3ccc(F)cc3)nc3cccnc32)cc1 | -0.7% | . | 50.1µM* | ? | -32.1 | .
COc1ccc(Br)cc1CN(C)CC(O)COc1ccc(Br)cc1 (stereo unspecified) | -6.1% | -74.7* | -10.0% | 0.4% | -63.5* | -18.2
COc1ccc(N2CCN(CC(O)COC(c3ccccc3)c3ccccc3)CC2)cc1 (stereo unspecified) | -6.2% | -104.9* | i | 0.6% | ? | ?
C[C@H](NC(=O)N1CCn2c1nc1ccccc12)C(=O)NC1CC1 | 3.9% | -135.7* | i | 3.6% | 3.2 | -1.3
CN(C)CCNC(=O)COc1ccc(C23CC4CC(CC(C4)C2)C3)cc1 | -3.0% | -36.2 | i | 1.6% | -25.2 | i
CCCN1CCC(CCOc2ccccc2)(C(=O)OCC)CC1 | -1.0% | -20.9 | -23.2% | 0.5% | -0.6 | 20.5
Cc1c(NC(=O)COc2cccc3c2OC(C)(C)C3)c(=O)n(-c2ccccc2)n1C | -3.9% | -107.1* | -33.7% | 0.0% | -0.3 | -0.9
CN(Cc1ccccc1)Cc1nc2c([nH]1)c(=O)[nH]c(=O)n2C | -1.5% | -3.1 | -16.8%[57.5 µM] | -0.5% | 9.7 | 0.7
CCOC(=O)C1CCCN(C(=O)c2cc(S(=O)(=O)N(C)C)ccc2N2CCCC2)C1 (stereo unspecified) | -0.6% | 22.9 | 1.7% | -0.9% | -71.0* | -2.1
Cc1nc(N2CCN(Cc3ccc4c(c3)OCO4)CC2)c2cc(-c3ccccc3)sc2n1 | 0.3% | -21.2 | -16.0% | -0.6% | -32.6 | 12.9
Cc1ccc2c(c1)N(C(C)C(=O)NCCc1ccccc1)C(=O)CO2 (stereo unspecified) | 2.6% | 17.8 | i | 1.6% | 1.3 | 18.2
O=C(OCC(=O)N1CCCC1=O)c1ccc(O)cc1O | 1.2% | -2.8 | -6.1% | 0.6% | -2.5 | -1.8
COc1ccc(C(=O)NCc2nnc(SCC(=O)N3CCCCC3)o2)cc1 | -4.1% | -92.0* | i | 1.8% | -10.3 | -3.2
Cc1ccc(C)c(CN2C(=O)C3(OCCCO3)c3ccccc32)c1 | -1.1% | -3.7 | i | -2.0% | 5.9 | -0.7
COc1ccc(/C=C/c2nc(-c3ccccc3O)n[nH]2)cc1OC | -0.4% | 2.4 | -0.3% | -1.0% | -99.9* | -3.3
O=C(CC1CCCC1)N1CCCC(Nc2ccc(F)cc2)C1 (stereo unspecified) | -4.5% | -95.6* | -68.6% | -3.2% | -13.1 | -9.6
COc1ccc(NC(=O)c2ccc(C)cc2)c(OC)c1 | -0.5% | -154.0* | -12.8% | 2.8% | -11.7 | -170.2*
